# Inconclusive results are not listed. A call without a number means that no potency is given here. The source made the active and inactive calls. Calls follow the shape of the dose curve; as a rule, active = well fitted curve in the direction sought with a large enough effect; inconclusive = small, poorly fitted or top-dose-only effect, or another doubt; inactive = no such curve, though single readings can be large; an effect the other way counts as inactive or inconclusive.
# Experiments:
# [1] = tested on: Zika virus NS2B-NS3 protease (linked construct); assay: Primary screen NINDS Rhodamine qHTS for Zika virus inhibitors (AID 1347160); also: nearly all actives have a fitted effect of over 55% in size
# Summary of the method: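 Single-chain NS2B-NS3 protease, 25 nM, pH 8.0; compounds preincubated 15 min. Activity: Rhodamine110 release from 1.5 microM substrate over 15 min, room temperature, data fitted to 4-parameter Hill.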
# [2] = OV-KATE Cancer Cell Toxicity qHTS against the NCATS CANVASS Library (AID 1347345)
# Summary of the method: (§1)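 Toxicity is measured over 72 h of compound exposure at 37 degrees C under 5% CO2. Each well holds 1000 cells, pre-incubated for 4 hours before dosing across an 11-point range. CellTiter-Glo luminescence gives viability.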
# [3] = HPAF-II Cancer Cell Toxicity qHTS against the NCATS CANVASS Library (AID 1347346); also: series mostly up to about 38 µM; nearly all actives have a fitted effect of over 55% in size
# Summary of the method: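 Using 1000 HPAF-II cells per well, we titrated compounds over 11 concentrations for 72 h at 37 degrees C/5% CO2, with bortezomib as control. Cell survival was quantified by CellTiter-Glo luminescence.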
# [4] = UWB1.289 Cancer Cell Toxicity qHTS against the NCATS CANVASS Library (AID 1347347); also: series mostly up to about 38 µM; nearly all actives have a fitted effect of over 60% in size
# Summary of the method: as §1
# [5] = OV-SAHO Cancer Cell Toxicity qHTS against the NCATS CANVASS Library (AID 1347348); also: series mostly up to about 38 µM; nearly all actives have a fitted effect of over 55% in size
# Summary of the method: as §1
# [6] = Panc-1005 Cancer Cell Toxicity qHTS against the NCATS CANVASS Library (AID 1347349); also: series mostly up to about 38 µM; nearly all actives have a fitted effect of over 60% in size
# Summary of the method: as §1
# [7] = U-118MG Cancer Cell Toxicity qHTS against the NCATS CANVASS Library (AID 1347351); also: series mostly up to about 38 µM
# Summary of the method: as §1
# [8] = Cell Viability - LYMP2-005 (AID 967); also: series mostly up to about 92 µM
# Summary of the method: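 CellTiter-Glo luminescence (cellular ATP) read-out; LYMP2-005 lymphoblastoid cells, 2500/well, 5 h pre-incubation, then 24 h compound exposure at 37 C in complete medium. Tetraoctylammonium bromide positive control; AC50 by standard Hill fit.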
# [9] = Cell Viability - LYMP2-015 (AID 971); also: nearly all actives have a fitted effect of over 55% in size
# Summary of the method: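 AC50 values reflect Hill-model fits of ATP-based luminescence (CellTiter-Glo) from a human lymphoblastoid line, 2500 cells/well, treated 24 hr at 37 C.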
# [10] = Cell Viability - LYMP2-023 (AID 975)
# Summary of the method: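 In this qHTS, ATP-based luciferase luminescence (CellTiter-Glo) is quantified in human lymphoblastoid cells after 24 hr compound treatment at 37 C; tetraoctylammonium bromide serves as positive control. Concentration-response curves are Hill-fitted to give AC50.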
# [11] = Cell Viability - LYMP2-025 (AID 976); also: series mostly up to about 92 µM
# Summary of the method: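 Luminescent ATP readout after 24 hr treatment of a human lymphoblastoid line (LYMP2-025, 2500 cells/well, 37 C). Reagent developed 30 min at room temperature; AC50 fitted with the Hill equation.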
# [12] = Cell Viability - LYMP2-002 (AID 977); also: series mostly up to about 92 µM
# Summary of the method: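 Human lymphoblastoid cells, 2500/well, complete medium; 5 h 37 C settle; compound 24 h 37 C; CellTiter-Glo, 30 min RT; luminescence. Decrease in ATP = cytotoxicity; AC50 via Hill equation.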
# [13] = Cell Viability - LYMP2-014 (AID 983); also: series mostly up to about 92 µM; nearly all actives have a fitted effect of over 50% in size
# Summary of the method: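 Quantitative HTS in lymphoblastoid cells: 24 hr compound exposure, then CellTiter-Glo ATP luminescence. Positive control was tetraoctylammonium bromide, 6.4pM to 92 uM.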
# [14] = Cell Viability - LYMP1-002 - Assay at 24 hr (AID 993)
# Summary of the method: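 Viability was judged from intracellular ATP using a luciferase read-out, following a 24-hour compound incubation at 37 C of lymphoblastoid cells seeded at 2500 per well. Concentration-response data were fitted to the Hill equation for AC50.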
# [15] = Cell Viability - LYMP1-002 - Assay at 40 hr (AID 994); also: nearly all actives have a fitted effect of over 60% in size
# Summary of the method: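 Concentration-dependent ATP loss after 40 hr treatment at 37 C defined toxicity; AC50 values were obtained by fitting the standard Hill equation.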
# [16] = qHTS for differential inhibitors of proliferation of Plasmodium falciparum line 7G8 (AID 1815);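 also: potency is read from the fitted curve at half-maximal effect; parasite growth measured after three days of incubation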
# [17] = qHTS for differential inhibitors of proliferation of Plasmodium falciparum line GB4 (AID 1816); settings: Potency: Plasmodium falciparum GB4 proliferation inhibition;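 also: potency is read from the fitted curve at half-maximal effect; parasite growth measured after 72 h incubation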
# [18] = qHTS for differential inhibitors of proliferation of Plasmodium falciparum line 3D7 (AID 1876); also: potency is read from the fitted curve at half-maximal effect
# [19] = qHTS for differential inhibitors of proliferation of Plasmodium falciparum line HB3 (AID 1886); settings: Potency: Plasmodium falciparum HB3 proliferation inhibition;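 also: potency is read from the fitted curve at half-maximal effect; parasites grown with compound for 72 h before SYBR Green readout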
# [20] = target: M-phase phosphoprotein 8 (Homo sapiens) (UniProt Q99549); assay: qHTS Validation Assay for Inhibitors for MPP8 Chromodomain Interactions with Methylated Histone Tails (AID 488949)
# Sequence of M-phase phosphoprotein 8 (Homo sapiens) (Q99549 whole entry, looked up): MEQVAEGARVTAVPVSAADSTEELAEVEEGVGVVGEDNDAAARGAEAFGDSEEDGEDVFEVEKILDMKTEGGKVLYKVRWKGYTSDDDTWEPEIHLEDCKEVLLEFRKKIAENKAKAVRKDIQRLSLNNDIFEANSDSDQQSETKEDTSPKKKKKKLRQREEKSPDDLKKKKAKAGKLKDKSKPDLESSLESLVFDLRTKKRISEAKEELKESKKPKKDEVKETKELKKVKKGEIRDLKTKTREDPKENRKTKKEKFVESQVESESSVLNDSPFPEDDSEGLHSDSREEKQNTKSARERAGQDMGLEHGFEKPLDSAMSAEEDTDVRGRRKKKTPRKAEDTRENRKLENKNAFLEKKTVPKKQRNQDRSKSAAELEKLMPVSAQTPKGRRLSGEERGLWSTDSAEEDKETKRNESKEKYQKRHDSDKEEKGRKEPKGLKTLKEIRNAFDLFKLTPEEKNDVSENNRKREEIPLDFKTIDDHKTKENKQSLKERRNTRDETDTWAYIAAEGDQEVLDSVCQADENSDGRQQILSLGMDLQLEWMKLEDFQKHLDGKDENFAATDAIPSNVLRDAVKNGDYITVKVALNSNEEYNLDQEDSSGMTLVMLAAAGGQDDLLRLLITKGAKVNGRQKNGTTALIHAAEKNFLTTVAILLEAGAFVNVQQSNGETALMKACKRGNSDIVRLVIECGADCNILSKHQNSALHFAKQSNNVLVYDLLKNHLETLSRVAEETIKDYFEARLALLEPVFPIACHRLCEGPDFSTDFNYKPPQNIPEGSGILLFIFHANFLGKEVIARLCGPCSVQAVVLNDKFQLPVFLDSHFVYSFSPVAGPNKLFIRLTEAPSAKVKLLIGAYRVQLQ
# Summary of the method: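 MPP8 (50 nM) was preincubated with biotinylated H3(1-18)K9me3 peptide (50 nM) in PBS pH 7.4, 0.01% Tween-20 for 30 min at room temperature, then with compounds for 30 min; binding was detected by AlphaScreen.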
compound,measurement,setting,value
CN(C)Cc1c[nH]c2ccccc12,Potency,[1],inactive
same,Potency,[2],inactive
same,Potency,[3],inactive
same,Potency,[4],inactive
same,Potency,[5],inactive
same,Potency,[6],inactive
same,Potency,[7],inactive
Cc1ccccc1O,outcome,[8],inactive
same,outcome,[9],inactive
same,outcome,[10],inactive
same,outcome,[11],inactive
same,outcome,[12],inactive
same,outcome,[13],inactive
same,outcome,[14],inactive
same,Potency,[15],inactive
CC(=O)[C@H]1CC[C@H]2[C@@H]3CCC4=CC(=O)CC[C@]4(C)[C@H]3CC[C@]12C,outcome,[8],inactive
same,outcome,[9],inactive
same,outcome,[10],inactive
same,outcome,[11],inactive
same,outcome,[12],inactive
same,outcome,[13],inactive
same,outcome,[14],inactive
same,Potency,[15],inactive
same,Potency,[16],8.91 µM (active)
same,Potency,[17],12.6 µM (active)
same,Potency,[18],11.2 µM (active)
same,Potency,[19],8.91 µM (active)
CC(C)COC(=O)OCN1C(=O)CN(CCN2CC(=O)N(COC(=O)OCC(C)C)C(=O)C2)CC1=O,Potency,[20],inactive
OC1(c2ccc(Cl)cc2)CCN(Cc2c[nH]c3ccccc23)CC1,Potency,[16],7.08 µM (active)
same,Potency,[17],8.91 µM (active)
same,Potency,[18],5.01 µM (active)
same,Potency,[19],10 µM (active)
same,Potency,[20],inactive
